Screen size: about 320,000 compounds; about 1,300 (0.41%) were called active. Not shown: some 3% with an inconclusive outcome. No rule for the calls is given here. Not all results are given here. Measured potencies and affinities stand elsewhere.
test: growth inhibition of non-replicating M. tuberculosis (AID 488890); details: Mycobacterium tuberculosis non-replicating, at 25 µM, stronger effect = higher value;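 also: plate controls were DMSO cells for no effect and high antibiotic wells for full effect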

Compound	inhibition [%]
O=C(Nc1ccc(Cl)c(Cl)c1)Nc1nnc(-c2ccncc2)s1	68.9
O=C(Nc1ccc(Cl)cc1)Nc1nnc(-c2ccncc2)s1	16.2
CC1CCCC(NC(=O)COC(=O)c2ccc(Cl)nc2)C1C (stereo not given)	-6.83
C=CCn1c(C)csc1=Nc1ccccc1C	10.7
Cc1nn(Cc2ccccc2Cl)c(C)c1NC(=O)c1noc(C(C)C)c1[N+](=O)[O-]	-8.32
CCc1ccccc1NC(=O)c1noc(C(C)C)c1[N+](=O)[O-]	-10.1
O=C1CN(S(=O)(=O)c2ccccc2)CCN1	3.07
O=C(CC(c1ccccc1)c1ccccc1O)NCc1ccccc1Cl (stereo not given)	23.8
O=C(O)c1ccc(N=C2SCC(=O)N2Cc2ccccc2)cc1	7
O=C1CSC(=S)N1c1cccnc1	11.9
O=C1CSC(=Nc2ccc(Cl)cc2)N1Cc1cccnc1	1.07
O=C(O)c1ccc(N2C(=O)CSC2=S)cc1	74.2
N#Cc1ccc(OCC(O)CN2CCN(CC(O)COc3ccc(C#N)cc3)CC2)cc1 (stereo not given)	-21.4
Cc1ccc(-c2nnc(-c3cccnc3)o2)cc1	37.8
Brc1ccc(-c2nnc(-c3cccnc3)o2)cc1	68.4
CN(C)S(=O)(=O)c1cccc(-c2nnc(SCc3cc(Cl)cc4c3OCOC4)n2N)c1	23.1
Cc1onc(-c2ccccc2Cl)c1C(=O)Nc1ccccc1O	8.07
CN1CC(=O)NC1=NC(=O)c1cc(F)c(F)cc1Cl	-0.31
CN1CC(=O)N/C1=N\C(=O)Nc1ccc(O)cc1	-12.3
COc1ccc(C2NC(=S)NC(C)=C2C(=O)Nc2ccccn2)cc1OC (stereo not given)	-7.65
Cc1ccc(COC(=O)c2cc(S(=O)(=O)N3CCOCC3)ccc2C)cc1	40.1
C/C(=N/NC(=O)c1ccncc1)c1cc2ccc(O)cc2oc1=O	78.4

Compound	inhibition [%]
C/C(=N\NC(=O)c1ccncc1)c1cc2ccccc2o1	69.3
COc1ccc2oc(=O)c(/C(N)=N/NC(=O)c3ccncc3)cc2c1	61.4
COc1ccc(/C(C)=N/NC(=O)c2ccncc2)cc1	67.2
O=C(CCC(=O)N1CCOCC1)NCCc1ccc(F)cc1	5.21
CC(C)C(NCC(=O)Nc1ccccc1C(=O)NC1CC1)c1ccccc1 (stereo not given)	19.6
CCC(C)(C)NS(=O)(=O)c1cc(CN2C(=O)c3cccnc3C2=O)ccc1OC	17.1
O=C1CC2(CCCCC2)Oc2ccc(OCC(=O)N3CCOCC3)cc21	43.3
CCOC(=O)N1CCN(C(=O)COc2ccc3c(c2)C(=O)CC2(CCN(C(C)=O)CC2)O3)CC1	-4.94
O=C(CCNc1cc(Cl)cc(Cl)c1)c1ccco1	-7.67
O=C(Nc1ccc(Cl)c(C(F)(F)F)c1)c1ccco1	71.2
O=C(CNC(=O)c1ccco1)Nc1ccc(F)cc1	-22.8
O=C(CCNC(=O)c1ccco1)Nc1ccc(Cl)c(C(F)(F)F)c1	4.07
O=C(/C=C/Nc1ccc(F)cc1)c1ccco1	-1.7
O=C(CNC(=O)c1ccco1)Nc1cccc(Cl)c1	-9.33
COc1ccc(C(=O)CC(=O)c2ccc(OC)cc2)cc1	19.6
COc1ccc(C(=O)CCNc2cccc(Cl)c2)cc1	73.7
O=C(CN1C(=O)NC2(CCCCC2)C1=O)N1CCN(c2ncccn2)CC1	3.11
CC(C)(SC(=S)N1CCCCCC1)C(=O)O	13.4
CC1=C(C(=O)NCc2ccc3c(c2)OCO3)C2(CCC(C)CC2)OC1=O (stereo not given)	1.75
COc1ccccc1-n1cnnc1SC(C)C(=O)Nc1ccc(NC(C)=O)cc1 (stereo not given)	-12.2
Oc1c(C(c2ccc(F)cc2)N2CCc3ccccc3C2)sc2ncnn12 (stereo not given)	13.3
Cc1cc(C)cc(OCc2nnc(SCC(=O)c3ccccc3)o2)c1	-6.78

Compound	inhibition [%]
C/C(N)=C(/C#N)C(=O)CSc1nnc(C)n1-c1ccccc1	-16.6
O=C(O)C(F)(F)S(=O)(=O)O	-5.17
Cc1cccc(NC2=NC3(CCCCC3)N=C(N)N2)c1	22.2
Cc1ccc(C)c(NC(=S)NCc2ccc3c(c2)OCO3)c1	79.5
CC(=O)Nc1ccc(Nc2ccc3nonc3c2[N+](=O)[O-])cc1	1.34
COc1cccc(CNC(=O)CCNS(=O)(=O)c2ccc3[nH]c(=O)oc3c2)c1	-5.61
Cc1ccc(C(=O)NCC(=O)Nc2ccc(F)c(F)c2F)cc1	-13.1
O=C(Cn1nnc(-c2ccccc2)n1)NNC(=O)c1ccco1	67.8
Cc1ccc(C(=O)N/N=C\c2ccc(OC(=O)c3cccs3)cc2)cn1	-8.9
O=C(N/N=C\c1ccc(OC(=O)c2ccco2)cc1)c1ccc(Cl)cc1	78.6
COc1cc(/C=N/Nc2ccc(Cl)c(C(=O)O)c2)ccc1OC(=O)c1ccccc1F	39
O=C(N/N=C\c1ccc(OC(=O)c2cccs2)cc1)c1ccc(Cl)cc1	52.2
O=C(N/N=C/c1ccc(OC(=O)c2ccco2)cc1)c1ccncc1	69
COc1cc(/C=N/NC(=O)C(N)=O)ccc1OC(=O)c1cccs1	-4.85
COc1ccc(C(=O)Oc2ccc(/C=N/Nc3ccc(Cl)c(C(=O)O)c3)cc2OC)cc1	12.6
COc1cc(/C=N/NC(N)=O)ccc1OC(=O)c1cccs1	2.79
COc1ccc(C2CC(C(F)(F)F)n3ncc(C(=O)O)c3N2)cc1OC (stereo not given)	-8.85
COc1cc(OC)cc(C(=O)NC(=S)N2C[C@H]3C[C@H](C2)c2cccc(=O)n2C3)c1	-9.19
CN(CC(=O)NCc1cccnc1)S(=O)(=O)c1ccc(F)cc1	-7.08
COc1ccc(/C=N/NC(=O)c2ccccc2OCc2ccccc2)c(OC)c1	32
C/C(=N\NC(=O)Cc1ccc([N+](=O)[O-])cc1)c1cccnc1	-2.22
Cc1cc(C(=O)NNC(=O)c2cccs2)c(C)o1	5.92

Compound	inhibition [%]
COc1ccccc1C(=O)Nc1ccc(S(=O)(=O)Nc2nccs2)cc1	16
COc1cccc(C2C(C#N)=C(N)SC(c3ccccc3)C2[N+](=O)[O-])c1 (stereo not given)	20.5
Cc1ccccc1C1=NC(c2ccc(F)cc2F)ON1 (stereo not given)	8.21
O=C(NCCCN1CCOCC1)c1ccccc1-c1ccccc1	3.82
CSc1ccccc1NC(=O)c1cc(C)on1	1.57
COc1cc(C(=O)Nc2nc(OC)c(-c3ccccc3)c(OC)n2)cc(OC)c1OC	-16.2
COc1cc(/C=N/NC(=O)COc2ccccc2C)ccc1OC(=O)c1cccs1	30.8
COc1ccc(/C=N/NC(=O)c2cccnc2)cc1CN1CCOCC1	8.75
COc1ccc(/C=N/NC(=O)c2ccc(Br)cc2)cc1CN1CCOCC1	-2.91
CCOc1cc(/C=N/NC(=O)COc2ccc(C)cc2)ccc1OC(=O)c1cccs1	48.1
COc1cc(/C=N/NC(=O)c2ccncc2)ccc1OC(=O)c1cc(OC)c(OC)c(OC)c1	52.1
COc1cc(/C=N/NC(=O)CNC(=O)c2ccccc2)ccc1OC(=O)c1cccs1	39.5
CCOc1cc(/C=N/NC(=O)COc2ccccc2C)ccc1OC(=O)c1cccs1	9.01
COc1cc(/C=N\NC(=O)c2ccc(C)nc2)ccc1OC(=O)c1cccc(F)c1	-1.23
COc1cc2[nH]c(=O)n(CCC(=O)NCCC(C)C)c(=O)c2cc1OC	-11
O=C(NCCC1CCCCN1S(=O)(=O)c1cccs1)C(=O)NCc1ccccc1 (stereo not given)	10.3
CC1(C)CC(=O)C=C(/C=C/c2ccccc2)C1	-7.3
COc1ccc(CN(C)C(=O)c2ccc(NS(=O)(=O)c3ccc4[nH]c(=O)[nH]c4c3)cc2)c(OC)c1OC	35.7
O=C(N/N=C/C(Br)=C/c1ccccc1)c1ccccc1F	49.9
O=C(c1cc(S(=O)(=O)N2CCC3(CC2)OCCO3)ccc1F)N1CCC2(CC1)OCCO2	-5.64
CCOCC(=O)OCC(=O)NC12CC3CC(CC(C3)C1)C2	-7.93
CCOC(=O)N1CCN(C(=O)NC23CC4CC(CC(C4)C2)C3)CC1	-9.51

Compound	inhibition [%]
CCCN1CCN(S(=O)(=O)c2ccc(-n3cnnn3)cc2)CC1	0.97
COc1ccc(CCNC(=O)C2CCCN(S(=O)(=O)N3CCCCCC3)C2)cc1OC (stereo not given)	14.5
CCOc1ccc(/C=C/C(=O)N(CC)CC(=O)Nc2ccc3c(c2)OCCO3)cc1OC	13.6
COc1ccc(N2CCN(Cc3nc4cc(Cl)ccc4c(=O)[nH]3)CC2)cc1	0.72
CCCn1nnnc1NCc1ccc(F)cc1	24.5
CC(C)c1ccc(CNc2nnnn2C)cc1	44.6
CCCn1nnnc1NCc1ccc(N(C)C)cc1	2.84
CCCn1nnnc1NCc1ccc(OC)cc1	37
CN(Cc1ccccc1)C(=O)COC(=O)C1CCN(S(=O)(=O)c2ccc(Cl)c(C(F)(F)F)c2)CC1	-14.1
CC1CCN(C(=O)C2CCC(CNc3c(N4CCCCC4)c(=O)c3=O)CC2)CC1 (stereo not given)	15.8
O=Cc1cn(-c2ccccc2)nc1-c1ccc(F)cc1	1.85
COc1ccc(-c2nn(-c3ccccc3F)cc2CNCCn2nc(C)cc2C)cc1	52.6
OCc1cn(-c2ccccc2)nc1-c1ccc(-c2nn(-c3ccccc3)cc2CO)cc1	-3.64
Cc1ccc(-n2cc(CNCCN3CCOC3=O)c(-c3ccc(F)cc3)n2)cc1	26.6
O=C(c1ccc2oc(Cc3ccc(Cl)cc3)nc2c1)N1CC[C@H](O)C1	-2.21
CC#CCN(Cc1ccco1)C(=O)c1ccc(OC2CCN(Cc3ccccn3)CC2)cc1	10.1
COc1ccc(/C=C(/C#N)C(=O)Nc2cccnc2)cc1OC	-2.65
C#CCOCCOCCOCCNc1nc(N2CCN(C(=O)C([C@@H](C)CC)n3cc(C(N)CC(C)C)nn3)CC2)nc(N2CCN(C(=O)[C@H](CCC(=O)O)n3cc(C(N)CC(C)C)nn3)CC2)n1 (stereo not given in full)	-10.1
Cc1ccccc1N=C(NO)c1nonc1N	-6.6
O=C(O)c1ccc(Cl)c(S(=O)(=O)Nc2cccc(C(=O)Nc3cccc(C(F)(F)F)c3)c2)c1	26.6
COc1cc(C=Nc2c(C)cc(C)cc2C)ccc1OC(C)=O	-9.04
COc1cc(SC)ccc1C(=O)Nc1cccc(S(=O)(=O)NC2=NCCC2)c1	24.7

Source: PubChem BioAssay AID488890 (Southern Research Specialized Biocontainment Screening …, 2010)
